# Results from ChEMBL document CHEMBL4296182, “CO-ADD screening of NIH NCI Diversity Set V”.
# Entries with a potency or affinity are not part of this list.
# System: Candida albicans
# Details: 20 µM
row,SMILES,Inhibition [%]
1,COc1ccc2c(c1)C(=O)C1NC(=O)NC(=O)C1(Br)N2 (centres undefined),-1.05
2,[O-][n+]1nc2ccccc2c2ccccc21,6.35
3,NC(=O)N/N=C1\CC2CC1C1C=CCC21 (centres undefined),-2.08
4,Sc1cnnc2ccccc12,6.56
5,NC(=O)c1cc2c3ccccc3ccn2c1-c1ccccc1,6.45
6,CC12CCC(/C(=N/c3ccc(/N=C4\C(=O)C5(C)CCC4C5(C)C)cc3)C1=O)C2(C)C,0.19
7,O=C(Nc1ccc(Oc2ccc(NC(=O)Nc3ccccc3Cl)cc2)cc1)Nc1ccccc1Cl,16
8,COCC(=O)OC1CCn2c1nc1c2C(=O)C(C)=C(NC(C)=O)C1=O (centres undefined),-3.01
9,O=c1nc2onnc2c(/C=N\O)[nH]1,-0.67
10,O=C(O)CSc1ccc(NC(=O)Nc2ccccc2F)cc1,-1.57
11,Nc1cc(-c2ccccc2)ccc1O,4.12
12,O=C1/C(=N\c2cccc(Cl)c2)CC(c2ccc(Cl)cc2)N1c1cccc(Cl)c1 (centres undefined),-2.19
13,CC(=O)NS(=O)(=O)c1ccc2sc(C)nc2c1,3.43
14,COc1ccc(/C(C#N)=C/c2cccnc2)cc1,11.3
15,Cn1cnc([N+](=O)[O-])c1Sc1nnc(-c2cccnc2)n1C,6.51
16,CN(C)c1ccc(/C=C(\C#N)C(=O)c2ccccc2)cc1,4.91

# System: Cryptococcus neoformans
# Details: Concentration 20 uM; ASSAY_TEST Inhibition of Fungal Growth; detection method Resazurin; Absorption (OD600-OD570); plate type 384well; NBS; CORNING #3640
row,SMILES,Inhibition [%]
1,CCC(C)n1c(C)cc(=O)n1C(C)CC (centres undefined),-4.99
2,CC(C)(C)N1CCC1CN (centres undefined),-5.34
3,CCOc1ccc(/C=C2\CCc3ccccc3C2=O)cc1,-7.99
4,Cc1ccc(S(=O)(=O)NC(=O)Nc2nccs2)cc1,-5.56
5,NC(=O)CCC(C(=O)O)N1C(=O)C2C3CCC(C3)C2C1=O (centres undefined),-5.24
6,Cn1ncc2c(NCc3ccccc3)ncnc21,-9.92
7,N#CNC(=N)c1ccccc1,22.72
8,CCOC(=O)/C=C/c1nc(O)c(C)c(C(=O)OCC)n1,-10.31
9,Nc1o[nH]c(=O)c1C1CCCCC1,-0.63
10,CCCCOc1ccc(OC(=O)Nc2cc(Cl)ccc2OC)cc1,-2.51
11,O=C(COc1cc(Cl)c(Cl)cc1Cl)Nc1ccc([N+](=O)[O-])cc1Cl,1.18
12,NNC(=O)Cc1cc(O)[nH]n1,-9.5
13,Cc1cccc(Nc2sc(C(=O)c3cc4cc(Cl)ccc4o3)c(N)c2C#N)c1,37.64
14,S=C1N(c2ccccc2)CN(C2CCCCC2)CN1c1ccccc1,-5.37
15,[O-]/[N+](=C\c1ccccc1)CC1(O)CCCCC1,9.39
16,COc1cc(-c2ccc(Nc3ccccc3C(=O)O)c(OC)c2)ccc1Nc1ccccc1C(=O)O,-0.24
17,O[C@@H](c1cc(-c2ccc(C(F)(F)F)cc2)nc(C(F)(F)F)c1)[C@H]1CCCCN1,-3.44
18,N#Cc1cnn(-c2cccc(Cl)c2)c1-n1cccc1,-16.73
19,Cc1cccc(C)c1NC(=O)NCc1ccco1,-10.4

row,SMILES,Inhibition [%]
1,NC(=O)Oc1cccc(OC(N)=O)c1,-9.78
2,COc1ccc(C2OC3=Nc4cc(C)c(C)cc4NC3=C2O)cc1 (centres undefined),-7.87
3,CC1(C)CC(=O)C(CC(=O)c2ccccc2)=C(NNC(=N)N)C1,-4.09
4,COc1ccc2c(c1)C(=O)C1NC(=O)NC(=O)C1(Br)N2 (centres undefined),-13.08
5,[O-][n+]1nc2ccccc2c2ccccc21,8.25
6,NC(=O)N/N=C1\CC2CC1C1C=CCC21 (centres undefined),-9.13
7,Sc1cnnc2ccccc12,22.39
8,NC(=O)c1cc2c3ccccc3ccn2c1-c1ccccc1,-9.75
9,CC12CCC(/C(=N/c3ccc(/N=C4\C(=O)C5(C)CCC4C5(C)C)cc3)C1=O)C2(C)C,-4.9
10,O=C(Nc1ccc(Oc2ccc(NC(=O)Nc3ccccc3Cl)cc2)cc1)Nc1ccccc1Cl,6.13
11,COCC(=O)OC1CCn2c1nc1c2C(=O)C(C)=C(NC(C)=O)C1=O (centres undefined),-13.92
12,O=c1nc2onnc2c(/C=N\O)[nH]1,-3.06
13,O=C(O)CSc1ccc(NC(=O)Nc2ccccc2F)cc1,-6.03
14,Nc1cc(-c2ccccc2)ccc1O,-0.33
15,O=C1/C(=N\c2cccc(Cl)c2)CC(c2ccc(Cl)cc2)N1c1cccc(Cl)c1 (centres undefined),-8.61
16,CC(=O)NS(=O)(=O)c1ccc2sc(C)nc2c1,-4.98
17,COc1ccc(/C(C#N)=C/c2cccnc2)cc1,-16.52
18,Cn1cnc([N+](=O)[O-])c1Sc1nnc(-c2cccnc2)n1C,-6.62
19,CN(C)c1ccc(/C=C(\C#N)C(=O)c2ccccc2)cc1,-12.58
